From PubChem BioAssay (NCATS)
Values joined by “and” are separate entries in the source; they are usually repeats but may differ in a detail not shown here. Identical values can stand only once. Results filed as inconclusive are left out. Active and inactive are the calls of the source. Calls follow the shape of the dose curve; as a rule, active = well fitted curve in the direction sought with a large enough effect; inconclusive = small, poorly fitted or top-dose-only effect, or another doubt; inactive = no such curve, though single readings can be large; an effect the other way counts as inactive or inconclusive.

Assays:
JEG-3 = test: Primary qHTS to identify gynecologic anti-cancer compounds using libraries of approved drugs and bioactive compounds (AID 1345084); conditions: Gynecologic cancer cell panel viability, ATPlite luminescence, 48 h; series mostly up to 57.5 µM; also: nearly all actives have a fitted effect of over 55% in size
In short: (§1)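 Five-concentration response, 48 h; readout is ATP-driven luciferase luminescence.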

OV90 = test: as above; conditions: Gynecologic cancer cell panel viability, ATPlite luminescence, 48 h; series mostly up to 57.5 µM
In short: as §1

PA-1 = test: as above; conditions: Gynecologic cancer cell panel viability, ATPlite luminescence, 48 h; series mostly up to 57.5 µM
In short: as §1

SKOV3 = test: as above; conditions: Gynecologic cancer cell panel viability, ATPlite luminescence, 48 h; series mostly up to 57.5 µM
In short: as §1

Tov-21-G = test: as above; conditions: Gynecologic cancer cell panel viability, ATPlite luminescence, 48 h; series mostly up to 57.5 µM
In short: as §1

Tov112D = test: as above; conditions: Gynecologic cancer cell panel viability, ATPlite luminescence, 48 h; series mostly up to 57.5 µM
In short: as §1

[1] = Drug repurposing screens with cells derived from glioblastoma tumor samples (AID 1345199); conditions: GBM patient neurospheres viability, ATP luminescence, 48 h; also: nearly all actives have a fitted effect of over 40% in size; also: potency is read from the fitted curve at half-maximal effect
In short: (§2)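 Four patient lines of CD133+ GBM neurospheres were screened at several concentrations; hits were retested in those lines plus three slower-growing GBM lines, using 48-hour treatment and ATP-based viability.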

astro = test: as above; conditions: viability, ATP luminescence, 48 h; series mostly up to 45.9 µM
In short: as §2

[2] = at 45.9 µM (top of the series), tumour line B
[3] = at 45.9 µM (top of the series), tumour line D
[4] = at 46 µM (top of the series), tumour line A
[5] = at 46.1 µM (top of the series), tumour line C
[6] = at 20 µM (top of the series), tumour line C
[7] = at 21.2 µM (top of the series), tumour line B
[8] = at 21.2 µM (top of the series), tumour line D
[9] = at 21.3 µM (top of the series), tumour line A
% is scaled to controls: 0 for no effect and ±100 for the full control effect.

CO[C@@]1(NC(=O)CSCC#N)C(=O)N2C(C(=O)O)=C(CSc3nnnn3C)CS[C@@H]21
inactive: Potency (JEG-3) | Potency (OV90) | Potency (PA-1) | Potency (SKOV3) | Potency (Tov-21-G) | Potency (Tov112D) | activity, negative = cell killing [1, 2] -13.1% | activity, negative = cell killing [1, 3] -14.3% | activity, negative = cell killing [1, 4] -28.8% | Potency (astro)

Cc1ccc(=O)n(-c2ccccc2)c1
inactive: Potency (JEG-3) | Potency (OV90) | Potency (PA-1) | Potency (SKOV3) | Potency (Tov-21-G) | Potency (Tov112D) | activity, negative = cell killing [1, 2] -7.87% | activity, negative = cell killing [1, 3] 11.3% | activity, negative = cell killing [1, 4] -13.3% | activity, negative = cell killing [1, 5] -7.43% | Potency (astro)

CCCCCN(CCCCC)C(=O)C(CCC(=O)O)NC(=O)c1ccc(Cl)c(Cl)c1 (stereo not drawn)
inactive: Potency (JEG-3) | Potency (OV90) | Potency (PA-1) | Potency (SKOV3) | Potency (Tov-21-G) | Potency (Tov112D) | activity, negative = cell killing [1, 2] -4.86% | activity, negative = cell killing [1, 3] -12.8% | activity, negative = cell killing [1, 5] -26.2% | Potency (astro)

CC(C(=O)O)c1ccc(CC2CCCC2=O)cc1 (stereo not drawn)
inactive: Potency (JEG-3) | Potency (OV90) | Potency (PA-1) | Potency (SKOV3) | Potency (Tov-21-G) | Potency (Tov112D) | activity, negative = cell killing [1, 2] -3.22% | activity, negative = cell killing [1, 3] 4.21% | activity, negative = cell killing [1, 4] -18.9% | activity, negative = cell killing [1, 5] -19.4% | Potency (astro)

Cc1scc2c1N(C(=O)CN1CCN(C)CC1)c1ccccc1NC2=O
inactive: Potency (JEG-3) | Potency (OV90) | Potency (PA-1) | Potency (SKOV3) | Potency (Tov-21-G) | Potency (Tov112D) | activity, negative = cell killing [1, 2] -11.6% | activity, negative = cell killing [1, 3] 2.13% | activity, negative = cell killing [1, 4] -22.7% | activity, negative = cell killing [1, 5] -12.1% | Potency (astro)

NS(=O)(=O)c1cc2c(cc1Cl)NC(C1CC3C=CC1C3)NS2(=O)=O (stereo not drawn)
inactive: Potency (JEG-3) | Potency (OV90) | Potency (PA-1) | Potency (SKOV3) | Potency (Tov-21-G) | Potency (Tov112D) | activity, negative = cell killing [1, 2] 0.786% | activity, negative = cell killing [1, 3] 7.03% | activity, negative = cell killing [1, 4] -11.5% | activity, negative = cell killing [1, 5] -5.22% | Potency (astro)

CC(=O)OC(C)C[N+](C)(C)C (stereo not drawn)
inactive: Potency (JEG-3) | Potency (OV90) | Potency (PA-1) | Potency (SKOV3) | Potency (Tov-21-G) | Potency (Tov112D) | activity, negative = cell killing [1, 6] 12% | activity, negative = cell killing [1, 7] 6.44% | activity, negative = cell killing [1, 8] -7.66% | activity, negative = cell killing [1, 9] -14.4% | Potency (astro)

NCCCNCCSP(=O)(O)O
inactive: activity change, negative = cytotoxicity (JEG-3) -0.217% [at 11.6 µM] | activity change, negative = cytotoxicity (OV90) -0.281% [at 11.6 µM] | activity change, negative = cytotoxicity (PA-1) 1.25% [at 11.6 µM] | activity change, negative = cytotoxicity (SKOV3) 19.8% [at 11.6 µM] | activity change, negative = cytotoxicity (Tov-21-G) -2.2% [at 11.6 µM] | activity change, negative = cytotoxicity (Tov112D) 1.24% [at 11.6 µM] | activity, negative = cell killing [1, 2] -11.7% | activity, negative = cell killing [1, 3] -3.44% | activity, negative = cell killing [1, 4] -3.51% | activity, negative = cell killing [1, 5] 0.364% | Potency (astro)

Cc1ccc(/C(=C\CN2CCCC2)c2ccccn2)cc1
inactive: Potency (JEG-3) | Potency (OV90) | Potency (PA-1) | Potency (SKOV3) | Potency (Tov-21-G) | Potency (Tov112D) | activity, negative = cell killing [1, 2] -22.4% | activity, negative = cell killing [1, 3] -28.9% | activity, negative = cell killing [1, 5] 0.541% | Potency (astro)
active: Potency ([1]; tumour line A) 17.8 µM

FC(F)(F)c1ccccc1-n1ccnc1
inactive: Potency (JEG-3) | Potency (OV90) | Potency (PA-1) | Potency (SKOV3) | Potency (Tov-21-G) | Potency (Tov112D) | activity, negative = cell killing [1, 2] -13.1% | activity, negative = cell killing [1, 3] -9.1% | activity, negative = cell killing [1, 4] -27.4% | activity, negative = cell killing [1, 5] -16.7% | Potency (astro)

C[C@]12CC[C@@H]3c4ccc(O)cc4C[C@@H](CCCCCCCCCS(=O)CCCC(F)(F)C(F)(F)F)[C@H]3[C@@H]1CC[C@@H]2O (stereo partly drawn)
active: Potency ([1]; tumour line A) 4.47 µM
inactive: Potency (JEG-3) | Potency (OV90) | Potency (PA-1) | Potency (SKOV3) | Potency (Tov-21-G) | Potency (Tov112D) | activity, negative = cell killing [1, 2] 11.9% | activity, negative = cell killing [1, 3] -8.98% | activity, negative = cell killing [1, 5] 16.6% | Potency (astro)

CCN(CC)CCNC(=O)c1ccc(NC(C)=O)cc1
inactive: Potency (JEG-3) | Potency (OV90) | Potency (PA-1) | Potency (SKOV3) | Potency (Tov-21-G) | Potency (Tov112D) | activity, negative = cell killing [1, 2] -5.4% | activity, negative = cell killing [1, 3] 7.82% | activity, negative = cell killing [1, 4] 7.67% | activity, negative = cell killing [1, 5] -13.9% | Potency (astro)

CC(=O)Oc1cc(C(C)C)c(OCCN(C)C)cc1C
inactive: Potency (JEG-3) | Potency (OV90) | Potency (PA-1) | Potency (SKOV3) | Potency (Tov-21-G) | Potency (Tov112D) | activity, negative = cell killing [1, 6] -2.72% | activity, negative = cell killing [1, 7] -4.22% | activity, negative = cell killing [1, 8] -2.65% | activity, negative = cell killing [1, 9] -22.5% | Potency (astro)

CN(C)C(=O)Oc1ccc[n+](C)c1
inactive: Potency (JEG-3) | Potency (OV90) | Potency (PA-1) | Potency (SKOV3) | Potency (Tov-21-G) | Potency (Tov112D) | activity, negative = cell killing [1, 2] 5.33% | activity, negative = cell killing [1, 3] -8.24% | activity, negative = cell killing [1, 4] -28.3% | activity, negative = cell killing [1, 5] -15.6% | Potency (astro)

COCCc1ccc(OCC(O)CNC(C)C)cc1 (stereo not drawn)
inactive: Potency (JEG-3) | Potency (OV90) | Potency (PA-1) | Potency (SKOV3) | Potency (Tov-21-G) | Potency (Tov112D) | activity, negative = cell killing [1, 2] -10.1% and -7.19% and -6.43% | activity, negative = cell killing [1, 3] 1.85% and 20.6% and -26.1% | activity, negative = cell killing [1, 4] -33.9% | activity, negative = cell killing [1, 5] -0.129% and -0.523% | Potency (astro)

C=CCc1ccccc1OCC(O)CNC(C)C (stereo not drawn)
inactive: Potency (JEG-3) | Potency (OV90) | Potency (PA-1) | Potency (SKOV3) | Potency (Tov-21-G) | Potency (Tov112D) | activity, negative = cell killing [1, 2] -18% | activity, negative = cell killing [1, 3] -4.74% | activity, negative = cell killing [1, 5] -6.66% | Potency (astro)
